{"source": "paper PMC8384837", "about": "“Expanding the binding specificity for RNA recognition by a PUF domain”", "assay_in_all_cases": "yeast three-hybrid, YBZ-1, SC-Leu-His + 0.5 mM 3-AT, 4 days", "details_in_all_cases": "tags: N-Gal4 AD-HA kept; label: inside an RPR1-promoter hybrid RNA with tandem MS2 sites; ssRNA", "key": {"PUM1 PUF domain R5-KHL": {"biological_target": "PUM1 PUF domain R5-KHL (Homo sapiens, UniProt Q14671 828-1176, C1007K;R1008H;Q1011L)", "procedure,_shortened": "(§1)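 Pumilio-1 PUF domain libraries, randomized (NNK) at the three base-contacting residues of each repeat, were co-expressed with matching RNA elements from a centromeric plasmid in strain YBZ-1 (LexA–MS2 coat fusion, HIS3 reporter). Transformants were plated on SC-Leu (input) and SC-Leu-His + 0.5 mM 3-AT (selection) for four days, and repeat regions were PCR-amplified and Illumina-sequenced. The interaction score is the log2 change in variant frequency from input to selection, with pseudocount 1 where absent.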"}, "PUM1 PUF domain R6-KWR": {"biological_target": "T1, PUM1 PUF domain R6-KWR (Homo sapiens, UniProt Q14671 828-1176, N1043K;Y1044W;Q1047R)", "T1 sequence": "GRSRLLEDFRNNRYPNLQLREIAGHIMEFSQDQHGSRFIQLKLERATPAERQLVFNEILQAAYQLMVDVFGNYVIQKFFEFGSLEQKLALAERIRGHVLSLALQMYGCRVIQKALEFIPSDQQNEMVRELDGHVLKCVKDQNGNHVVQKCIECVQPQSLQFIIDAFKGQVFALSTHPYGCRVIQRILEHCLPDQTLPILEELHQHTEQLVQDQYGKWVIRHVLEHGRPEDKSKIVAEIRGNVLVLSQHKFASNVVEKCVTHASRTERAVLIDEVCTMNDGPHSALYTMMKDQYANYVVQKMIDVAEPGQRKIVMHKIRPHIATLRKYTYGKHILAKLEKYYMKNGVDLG", "procedure,_shortened": "as §1"}, "PUM1 PUF domain R7-QRD": {"biological_target": "PUM1 PUF domain R7-QRD (Homo sapiens, UniProt Q14671 828-1176, S1079Q;N1080R;E1083D)", "procedure,_shortened": "as §1"}, "PUM1 PUF domain R6-LWV": {"biological_target": "T2, PUM1 PUF domain R6-LWV (Homo sapiens, UniProt Q14671 828-1176, N1043L;Y1044W;Q1047V)", "T2 sequence": "T1 sequence with K216L, R220V", "procedure,_shortened": "as §1"}, "PUM1 PUF domain R3-GWI": {"biological_target": "PUM1 PUF domain R3-GWI (Homo sapiens, UniProt Q14671 828-1176, C935G;R936W;Q939I)", "procedure,_shortened": "as §1"}, "PUM1 PUF domain R1-KWE": {"biological_target": "PUM1 PUF domain R1-KWE (Homo sapiens, UniProt Q14671 828-1176, S863K;R864W;Q867E)", "procedure,_shortened": "as §1"}, "PUM1 PUF domain R3-RQG": {"biological_target": "PUM1 PUF domain R3-RQG (Homo sapiens, UniProt Q14671 828-1176, C935R;R936Q;Q939G)", "procedure,_shortened": "as §1"}, "PUM1 PUF domain R2-KLQ": {"biological_target": "PUM1 PUF domain R2-KLQ (Homo sapiens, UniProt Q14671 828-1176, N899K;Y900L)", "procedure,_shortened": "as §1"}, "PUM1 PUF domain R4-DYN": {"biological_target": "PUM1 PUF domain R4-DYN (Homo sapiens, UniProt Q14671 828-1176, N971D;H972Y;Q975N)", "procedure,_shortened": "as §1"}}, "note": "Where a chain is given by its changes, count along the chain named.", "data": [{"sequence": "GGCUAGAACUAGUGGAUCCCCCGGCGCCCGGCGGCUCGAGCCCGGGUAAGUGUUAAUAGUCUGCAUGCCGCCGGGCGCCAUGCCUGCAGGUCGACUCUAGAAAACAUG", "values": [{"measurement": "binding signal", "setting": "PUM1 PUF domain R5-KHL", "value": "5.83 log2 enrichment (interaction score)"}]}, {"sequence": "GGCUAGAACUAGUGGAUCCCCCGGCGCCCGGCGGCUCGAGCCCGGGUAAGUGUAAAUAGUCUGCAUGCCGCCGGGCGCCAUGCCUGCAGGUCGACUCUAGAAAACAUG", "values": [{"measurement": "binding signal", "setting": "PUM1 PUF domain R6-KWR", "value": "6.69 log2 enrichment (interaction score)"}, {"measurement": "binding signal", "setting": "PUM1 PUF domain R7-QRD", "value": "2.72 log2 enrichment (interaction score)"}, {"measurement": "binding signal", "setting": "PUM1 PUF domain R6-LWV", "value": "3.67 log2 enrichment (interaction score)"}, {"measurement": "binding signal", "setting": "PUM1 PUF domain R3-GWI", "value": "2.68 log2 enrichment (interaction score)"}]}, {"sequence": "GGCUAGAACUAGUGGAUCCCCCGGCGCCCGGCGGCUCGAGCCCGGGUAAGUGUAAAUCGUCUGCAUGCCGCCGGGCGCCAUGCCUGCAGGUCGACUCUAGAAAACAUG", "values": [{"measurement": "binding signal", "setting": "PUM1 PUF domain R1-KWE", "value": "4.74 log2 enrichment (interaction score)"}]}, {"sequence": "GGCUAGAACUAGUGGAUCCCCCGGCGCCCGGCGGCUCGAGCCCGGGUAAGUGUAAUUAGUCUGCAUGCCGCCGGGCGCCAUGCCUGCAGGUCGACUCUAGAAAACAUG", "values": [{"measurement": "binding signal", "setting": "PUM1 PUF domain R3-RQG", "value": "4.14 log2 enrichment (interaction score)"}]}, {"sequence": "GGCUAGAACUAGUGGAUCCCCCGGCGCCCGGCGGCUCGAGCCCGGGUAAGUGAAAAUAGUCUGCAUGCCGCCGGGCGCCAUGCCUGCAGGUCGACUCUAGAAAACAUG", "values": [{"measurement": "binding signal", "setting": "PUM1 PUF domain R6-LWV", "value": "2.8 log2 enrichment (interaction score)"}]}, {"sequence": "GGCUAGAACUAGUGGAUCCCCCGGCGCCCGGCGGCUCGAGCCCGGGUAAGUGUAAAGAGUCUGCAUGCCGCCGGGCGCCAUGCCUGCAGGUCGACUCUAGAAAACAUG", "values": [{"measurement": "binding signal", "setting": "PUM1 PUF domain R2-KLQ", "value": "3.21 log2 enrichment (interaction score)"}]}, {"sequence": "GGCUAGAACUAGUGGAUCCCCCGGCGCCCGGCGGCUCGAGCCCGGGUAAGUGUAUAUAGUCUGCAUGCCGCCGGGCGCCAUGCCUGCAGGUCGACUCUAGAAAACAUG", "values": [{"measurement": "binding signal", "setting": "PUM1 PUF domain R4-DYN", "value": "5.22 log2 enrichment (interaction score)"}]}]}
